# Among all 310,000 compounds or so, about 14,000 (4.5%) showed an effect of 50% or more. The effect is printed as a negative number. The list comes from a sample in which strong results are over-represented; it also holds similar structures and randomly drawn compounds.
# Target: human ether-à-go-go-related gene (hERG) potassium channel (human, UniProt Q12809)
# Assay: primary screen, population patch clamp on CHO cells stably expressing hERG; higher = less effect of the substance
# 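Further: peak tail current of the secondary pulse compared with the same well before compound.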
# Chain of human ether-à-go-go-related gene (hERG) potassium channel (Q12809 whole entry, looked up): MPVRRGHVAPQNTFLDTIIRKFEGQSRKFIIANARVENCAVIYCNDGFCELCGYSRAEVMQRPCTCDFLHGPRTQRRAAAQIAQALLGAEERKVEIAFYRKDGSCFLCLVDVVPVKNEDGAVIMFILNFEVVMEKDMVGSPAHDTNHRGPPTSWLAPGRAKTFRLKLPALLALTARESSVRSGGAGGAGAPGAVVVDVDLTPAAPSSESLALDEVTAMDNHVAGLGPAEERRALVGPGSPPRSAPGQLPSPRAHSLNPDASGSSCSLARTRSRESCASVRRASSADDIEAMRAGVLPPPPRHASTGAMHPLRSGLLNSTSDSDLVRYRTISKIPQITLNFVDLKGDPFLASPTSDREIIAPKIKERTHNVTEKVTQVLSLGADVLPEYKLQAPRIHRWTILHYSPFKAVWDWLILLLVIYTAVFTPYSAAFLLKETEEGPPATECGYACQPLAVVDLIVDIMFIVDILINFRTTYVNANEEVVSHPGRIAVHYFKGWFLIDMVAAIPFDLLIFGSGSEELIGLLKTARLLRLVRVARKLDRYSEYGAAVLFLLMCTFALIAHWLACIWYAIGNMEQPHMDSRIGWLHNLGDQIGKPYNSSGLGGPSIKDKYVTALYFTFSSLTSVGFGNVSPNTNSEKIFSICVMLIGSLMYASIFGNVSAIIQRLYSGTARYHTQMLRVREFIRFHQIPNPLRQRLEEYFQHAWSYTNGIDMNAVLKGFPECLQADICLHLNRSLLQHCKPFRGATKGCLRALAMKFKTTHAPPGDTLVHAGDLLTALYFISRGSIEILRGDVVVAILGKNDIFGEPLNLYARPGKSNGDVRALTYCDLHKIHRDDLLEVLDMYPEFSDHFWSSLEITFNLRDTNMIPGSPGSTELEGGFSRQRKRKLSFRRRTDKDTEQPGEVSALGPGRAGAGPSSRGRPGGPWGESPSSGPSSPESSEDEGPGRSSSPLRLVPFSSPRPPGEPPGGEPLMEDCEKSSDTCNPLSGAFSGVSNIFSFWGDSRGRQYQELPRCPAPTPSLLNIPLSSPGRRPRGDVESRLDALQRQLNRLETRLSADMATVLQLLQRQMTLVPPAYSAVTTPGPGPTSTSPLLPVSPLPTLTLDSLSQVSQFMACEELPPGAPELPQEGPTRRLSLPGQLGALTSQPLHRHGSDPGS
row,SMILES,"hERG current change (%, negative = inhibition) at 10uM [%]"
1,COCCNc1nnc(SCC(=O)Nc2nnc(-c3ccccc3)o2)s1,21.8
2,CCOCCCn1c(SCC(=O)N(C)C2CCS(=O)(=O)C2)nc2ccccc2c1=O (stereo not drawn),-37.5
3,Oc1ccc(/C=N/N=C(c2ccccc2)c2ccccc2)c(O)c1O,8.49
4,COc1ccc(CN(C)C2CCCCC2)cc1,-25.1
5,Cc1ccc(-c2nnc(SCC(=O)N/N=C/c3ccc(C)s3)n2-c2ccc(C)cc2)cc1,-17.4
6,O=S(=O)(c1ccc(F)cc1)N1CCC(O)(c2ccc3c(c2)OCO3)CC1,-42
7,CCn1c(COc2cccc(OC)c2)nnc1SCC(=O)Nc1cccc(OC)c1,-41.1
8,Cl.Cn1c(=N)n(CC(O)c2cccs2)c2ccccc21 (stereo not drawn),-39.9
9,CC(=O)c1ccc(NC(=O)N2CCc3ccccc3C2)cc1,-0.383
10,CCc1cc(C(=O)N2CCc3c([nH]c4ccccc34)C2c2ccc(OC)cc2F)no1 (stereo not drawn),15.7
11,CCN(CC)S(=O)(=O)c1ccc(NC(=O)c2cc(-c3ccccc3)nc3ccccc23)cc1,1.64
12,COc1ccc(Nc2nc(-c3cccc([N+](=O)[O-])c3)nc3ccccc23)cc1,-5.91
13,COc1ccc2[nH]c3c(c2c1)CCN1C(=O)N([C@@H](C)C(=O)NCc2ccccc2OC)C(=O)[C@]31C,-17.2
14,COc1ccc(/C=C/C(=O)Nc2nc(C)c(C(=O)N(C)C)s2)cc1,3.15
15,CC(NC(=O)Nc1cccc(Cl)c1)C(c1cccs1)N1CCCC1 (stereo not drawn),-22.8
16,CC(=O)c1cccc(NC(=O)C(NC(C)C)c2ccccc2)c1 (stereo not drawn),10.5
17,COc1cccc2c1[C@@H]1CN(CCCCn3c(=O)[nH]c4c(sc5ncc(-c6ccccc6)nc54)c3=O)C[C@@H]1CO2.Cl,-67.6
18,O=C(CSc1ccccc1)NCCSCc1ccccc1,-3.89
19,CCOC(=O)c1sc2nc(CSc3ccccc3)nc(N3CCC(C(N)=O)CC3)c2c1C,17.5
20,COCC(=O)N=Nc1c(O)[nH]c2ccccc12,-5.52
21,O=C(c1cccc(-c2ccco2)c1)N1CCCC(N2CCN(c3ccc(F)cc3)CC2)C1 (stereo not drawn),-78.5
22,COC(=O)Cc1ccc(NC(=O)c2ccc3c(c2)C(=O)N(Cc2cccnc2)C3=O)cc1,5.83
23,CN1CCN(NC(=O)/C=C/c2cccc(Cl)c2)CC1,-6.09

row,SMILES,"hERG current change (%, negative = inhibition) at 10uM [%]"
1,Cc1cc2cc(CCNC(=O)C(C)C)c(=O)[nH]c2cc1C,2.03
2,COc1ccc(S(=O)(=O)NCC(c2ccc(C)cc2)N2CCN(C)CC2)cc1 (stereo not drawn),-51.9
3,O=C(NC1CCC(=O)N(CCSc2ccccc2)CC1)OCc1ccccc1 (stereo not drawn),-59.2
4,CN(C)CCCn1c(NC(=O)C2CCCCC2)nc2ccccc21,-27.3
5,CCOc1cc(C#N)ccc1OCC(=O)N1CCc2ccccc2C1,-40.7
6,CC(C)(C)OC(=O)N1CCC(c2cc(-c3cccs3)n[nH]2)CC1,-1.2
7,COc1ccc(C(=O)Nc2ccc(Cl)cc2C(=O)NCCO)cc1,-53.8
8,O=C(COc1ccccc1)N1CCCCCCC1,3.25
9,Cc1cc(OCC(=O)N2CCCC2)ccc1Cl,-0.71
10,Cc1ccc(CC(=O)N2CCN(Cc3ccccc3)CC2)cc1,4.07
11,CCc1ccccc1NC(=O)CN1CCN(C(=O)CNC(=O)c2ccccc2F)CC1,-13.5
12,O=C(NCC1CC1)C1CCCN(S(=O)(=O)c2ccc(-n3cnnn3)cc2)C1 (stereo not drawn),-63.7
13,CSc1ccccc1OCc1cc(C(=O)N(C)C(C)c2ccccn2)no1 (stereo not drawn),-10.6
14,COc1ccc(C)cc1S(=O)(=O)N1CCN(C/C=C/c2ccccc2)CC1,-23.8
15,CC1CC(=O)Nc2ccc([N+](=O)[O-])cc2N1C (stereo not drawn),7.59
16,CSCCC(NS(=O)(=O)c1ccccc1)C(=O)OCc1nc2ccsc2c(=O)[nH]1 (stereo not drawn),2.87
17,Cc1cc(O)c2c(C)c(CC(=O)N3CCN(C(=O)C4COc5ccccc5O4)CC3)c(=O)oc2c1 (stereo not drawn),-28
18,O=C(O)[C@H]1CCCN1S(=O)(=O)c1cccc2cccnc12,0.132
19,Cc1sc2ncnc(OCC(=O)N3CCN(C(=O)c4ccco4)CC3)c2c1C,-30.8
20,Cc1cc(NNC(=O)Nc2cccc(Cl)c2)nc2c1c(C)nn2C,3.56
21,Clc1ccc(OCCN2CCCCC2)cc1Cl.O=C(O)C(=O)O,-42.1
22,FC(F)Oc1ccccc1/C=N/Nc1nc2ccccc2o1,33.5
23,COC(=O)c1ccccc1C(=O)N1CCCC(C(=O)c2ccc(OC)c(OC)c2)C1 (stereo not drawn),4.47

row,SMILES,"hERG current change (%, negative = inhibition) at 10uM [%]"
1,CCOc1ccc(NC(=O)CN(C)C(=O)c2ccc(NC3CC3)c([N+](=O)[O-])c2)cc1OCC,-59
2,COc1cc(C(=O)OCCN2CCOCC2)cc(OC)c1OC,-5.95
3,CCCS(=O)(=O)N1CCC(C(=O)NCCc2ccccc2)CC1,1.42
4,Cc1[nH]c(C)c(S(=O)(=O)N(C)Cc2ccccc2)c1C(=O)N1CCCC1,15.2
5,COc1ccc(Oc2ccc(C(F)(F)F)cc2NC(=O)c2ccc(F)cc2)cc1,6.56
6,O=C(Oc1ccc(Br)cc1)c1cccc(S(=O)(=O)N2CCOCC2)c1,-35.6
7,CCOc1ccc(C(c2nnnn2Cc2ccccc2)N2CCN(C(=O)c3ccco3)CC2)cc1.Cl (stereo not drawn),-57
8,Cc1ccc(C(C(=O)NCc2ccccc2)N(C(=O)c2csnn2)c2cccc3ccccc23)o1 (stereo not drawn),-13.2
9,Cc1cc(/C(O)=C2\C(=O)C(=O)N(CCN(C)C)C2c2ccncc2)ccc1OCc1ccccc1 (stereo not drawn),3.21
10,O=C(CN1CCN(c2ccccc2)CC1)Nc1ccccc1Sc1ccccc1,9.55
11,CCN1C(=O)/C(=C2\C=Cc3cc(C)ccc3N2CC)OC1=S,0.13
12,O=C(O/N=C1\CCCc2ccccc21)C1CC1,14.4
13,C/C(=N\NC(=O)c1ccc(F)cc1)c1ccc(N2CCOCC2)cc1,-16.7
14,CCCCSc1nnc(-c2ccc(C)cc2)n1C,-33.7
15,N#Cc1nc(COc2ccccc2)oc1N1CCN(Cc2ccccc2)CC1,-21.9
16,COc1ccc(NC(=O)CCN2CCN(c3ccc(F)cc3)CC2)cc1,-33
17,CCS(=O)(=O)N1Cc2ccccc2CC1C(=O)NCCc1c[nH]c2ccccc12 (stereo not drawn),-0.595
18,CCCOc1ccc(NC(=O)CC2C(=O)N(CC)C(=S)N2CCCN2CCN(Cc3ccccc3)CC2)cc1 (stereo not drawn),-50.5
19,O=C(Cc1csc(NC(=O)Nc2ccc(Cl)cc2)n1)NCc1cccnc1,-50.8
20,CCn1c(CSCc2ccc(F)cc2)nnc1SCC(=O)N1CCN(c2ccccc2)CC1,-58.6
21,Cc1cccn2c(=O)c3cc(C(=O)NCCc4ccccc4)c(=N)n(CC4CCCO4)c3nc12 (stereo not drawn),-82.3
22,COc1cccc2cc(C(=O)C3=C(O)C(=O)N(CCN4CCOCC4)C3c3cccs3)oc12 (stereo not drawn),13.1
23,O=C(c1cccnc1)N1CCN(c2ccc([N+](=O)[O-])cc2Cl)CC1,-65

row,SMILES,"hERG current change (%, negative = inhibition) at 10uM [%]"
1,O=c1c(Cc2ccccc2)c(O)ccn1C1CCCCCCC1,10.1
2,CCN(CC)S(=O)(=O)c1cc(NC(=O)CSc2nc3c(cc2C#N)C(=O)CC(C)(C)C3)ccc1C,4.51
3,O=S(=O)(c1ccc(F)cc1)N1CCCC(c2nc(-c3ccc(F)cc3)no2)C1 (stereo not drawn),-13.9
4,CNC(=O)/C(=C\c1ccc2c(c1)OCO2)NC(=O)c1ccc(Br)cc1,-56.5
5,Cc1ccc(C(=O)NNC(=O)CCN2C(=O)C3CCCCC3C2=O)cc1 (stereo not drawn),-5.88
6,O=C(CCS(=O)(=O)Cc1ccccc1)N1CCN(Cc2ccccc2)CC1,-22.1
7,COc1ccccc1N1CCN(CC(O)COc2cccc3ccccc23)CC1.Cl.O (stereo not drawn),-61
8,COc1ccc2oc(C(=O)N(C)Cc3ccc4c(c3)OCCO4)c(C)c2c1,-10.5
9,CCc1ccccc1NC(=S)N(CCN(C)C)C(C)c1cccnc1 (stereo not drawn),-7.25
10,CC(=O)OC(C(=O)NC1CCCCC1)c1ccncc1 (stereo not drawn),-11.7
11,CCOc1ccc2nc(C(=O)N3CCCC(C)C3)sc2c1 (stereo not drawn),-2.28
12,OC(CNCc1ccc(F)cc1)(c1ccc(F)cc1)c1ccc(F)cc1,-33.7
13,Cc1ccc2oc(=O)c(/C=C(\O)C(C)(C)C)nc2c1,17.1
14,Br.O=C(CN1CCCCC1CO)c1ccc(OC(F)F)cc1 (stereo not drawn),-68.2
15,CCN1C(=O)C(CC(=O)Nc2ccc(OC)cc2)N(CCc2ccc(F)cc2)C1=S (stereo not drawn),-6.48
16,Cc1cc(C)n2nc(C(=O)Nc3cccc(S(=O)(=O)N(C)c4ccccc4)c3)nc2n1,-68.3
17,O=C(Nc1ccc(F)c(Cl)c1)c1cccnc1,-65.9
18,Cc1c(O)ccc2c(CN3CCN(CCO)CC3)cc(=O)oc12,3.5
19,COCCN(C(=O)COC(=O)c1ccccc1Nc1ccccc1)c1c(N)n(Cc2ccccc2)c(=O)[nH]c1=O,-44.9
20,O=C1NCCN1CCNS(=O)(=O)c1cc(C(F)(F)F)cc(C(F)(F)F)c1,17.2
21,CC(=O)NC(=C(Cl)Cl)S(=O)(=O)c1ccccc1,23.9
